{"source": "PubChem BioAssay", "data": [{"assay": "differential killing of epithelial or mesenchymal cells, primary screen, imaging, PC-3E GFP, TEM4-18 mCherry, co-culture (AID 1345086);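 also: cells exposed to compound for 72 h before imaging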", "settings": "imaging cell counts, measured here: mesenchymal TEM4-18 mCherry cell survival, at 1 µM", "values": [{"smiles": "CC[C@]1(O)CC2CN(CCc3c([nH]c4ccccc34)[C@@](C(=O)OC)(c3cc4c(cc3OC)N(C)[C@H]3[C@@](O)(C(=O)OC)[C@H](OC(C)=O)[C@]5(CC)C=CCN6CC[C@]43[C@@H]65)C2)C1", "note": "(stereo partly specified)", "normalised cell number": 0.2}, {"smiles": "C[C@]12CCC3c4ccc(O)cc4CCC3C1CCC2=O", "note": "(stereo partly specified)", "normalised cell number": 0.99}, {"smiles": "OC[C@@H](O)[C@@H](O)[C@H](O)[C@@H](O)CO", "normalised cell number": 1.06}, {"smiles": "COC(=O)/C=C/C(=O)OC", "normalised cell number": 1.04}, {"smiles": "C=CC[C@@H]1/C=C(\\C)C[C@H](C)C[C@H](OC)[C@H]2O[C@@](O)(C(=O)C(=O)N3CCCC[C@H]3C(=O)O[C@H](/C(C)=C/[C@@H]3CC[C@@H](O)[C@H](OC)C3)[C@H](C)[C@@H](O)CC1=O)[C@H](C)C[C@@H]2OC", "normalised cell number": 0.91}, {"smiles": "O=c1ccn([C@@H]2O[C@H](CO)[C@@H](O)[C@H]2O)c(=O)[nH]1", "normalised cell number": 0.9}, {"smiles": "CC(=O)OCC(=O)[C@@]1(O)CCC2C3CCC4=CC(=O)C=C[C@]4(C)[C@@]3(Cl)[C@@H](Cl)C[C@@]21C", "note": "(stereo partly specified)", "normalised cell number": 1.2}, {"smiles": "N#C[C@@H]1C[C@@H]2C[C@@H]2N1C(=O)[C@@H](N)C12CC3CC(CC(O)(C3)C1)C2", "normalised cell number": 1.19}, {"smiles": "Cc1coc2c1C(=O)C(=O)c1c-2ccc2c1CCCC2(C)C", "normalised cell number": 0.7}, {"smiles": "O=C1c2c(O)cccc2[C@@H](O[C@@H]2O[C@H](CO)[C@H](O)[C@@H](O)[C@H]2O)c2cc(CO)cc(O)c21", "normalised cell number": 0.88}, {"smiles": "COC1=C(OC)C(=O)C(C/C=C(\\C)CC/C=C(\\C)CC/C=C(\\C)CC/C=C(/C)CC/C=C(\\C)CC/C=C(\\C)CC/C=C(\\C)CC/C=C(\\C)CC/C=C(\\C)CCC=C(C)C)=C(C)C1=O", "normalised cell number": 1.06}]}]}
